Results: PubChem BioAssay (NCATS)
Where “and” joins values, the source holds several entries; their conditions need not be identical. Equal entries are not always repeated. A number with no mark means an inactive call. Results filed as inconclusive are left out. Calls of active or inactive are those of the source. Unless noted, the call rests on the fitted dose curve; in most records, active means well fitted curve in either direction with a large enough effect (not every such curve was filed as active); inconclusive means small, poorly fitted or top-dose-only effect, or another doubt; inactive means flat fitted curve, though single readings scatter.

Experiments:
[1] = Stat Signaling Pathway (AID 446); conditions: ME-180 SIE beta-lactamase reporter, IL-6 stimulated, 5 h;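 further: ME-180 cervical cancer cells given 40 pM IL-6 alongside compound; SIE-controlled beta-lactamase reporter measured as 460/530 nm FRET emission ratio; on the % scale 0 is the no-effect control and ±100 the full control effect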
Procedure, shortened: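 ME-180 cells carrying a SIE-driven beta-lactamase reporter are stimulated with 40 pM IL-6 for 5 h at 37C in the presence of compound. The 460/530 nm FRET substrate ratio is read after 2.5 h at RT. Data are normalised to 300 pM IL-6 and to 125 nM JAK inhibitor controls.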

[2] = biological target: Mitogen-activated protein kinase 10 (Mus musculus) (UniProt Q61831); assay: JNK3 AlphaScreen Assay (AID 530); conditions: JNK3 lysate, c-Jun phosphorylation; series mostly up to 25.6 µM;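 further: kinase came from lysate of stimulated human HepG2 cells; signal reports phosphorylation of biotinylated GST-cJun 1-79 at Ser73 with 10 µM ATP; on the % scale 0 is the no-effect control and ±100 the full control effect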
Procedure, shortened: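 Room-temperature AlphaScreen kinase assay; pre-activated HepG2 lysate as JNK3 source, biotin-GST-cJun(1-79) substrate, 10 uM ATP, compound 15 min preincubation.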

[3] = biological target: 3',5'-cyclic-AMP phosphodiesterase 4B (Homo sapiens) (UniProt Q07343); assay: qHTS Assay for Inhibitors of PDE-IV (AID 607; active means well fitted activation curve with a large enough effect in the main read-out, with a control signal flat, not every such curve was filed as active; further: % of control where 0% means no effect); conditions: HEK293 ACTOne CNG channel cells, membrane potential fluorescence; series mostly up to 22.9 µM
Sequence of 3',5'-cyclic-AMP phosphodiesterase 4B (Homo sapiens) (Q07343 whole entry, looked up): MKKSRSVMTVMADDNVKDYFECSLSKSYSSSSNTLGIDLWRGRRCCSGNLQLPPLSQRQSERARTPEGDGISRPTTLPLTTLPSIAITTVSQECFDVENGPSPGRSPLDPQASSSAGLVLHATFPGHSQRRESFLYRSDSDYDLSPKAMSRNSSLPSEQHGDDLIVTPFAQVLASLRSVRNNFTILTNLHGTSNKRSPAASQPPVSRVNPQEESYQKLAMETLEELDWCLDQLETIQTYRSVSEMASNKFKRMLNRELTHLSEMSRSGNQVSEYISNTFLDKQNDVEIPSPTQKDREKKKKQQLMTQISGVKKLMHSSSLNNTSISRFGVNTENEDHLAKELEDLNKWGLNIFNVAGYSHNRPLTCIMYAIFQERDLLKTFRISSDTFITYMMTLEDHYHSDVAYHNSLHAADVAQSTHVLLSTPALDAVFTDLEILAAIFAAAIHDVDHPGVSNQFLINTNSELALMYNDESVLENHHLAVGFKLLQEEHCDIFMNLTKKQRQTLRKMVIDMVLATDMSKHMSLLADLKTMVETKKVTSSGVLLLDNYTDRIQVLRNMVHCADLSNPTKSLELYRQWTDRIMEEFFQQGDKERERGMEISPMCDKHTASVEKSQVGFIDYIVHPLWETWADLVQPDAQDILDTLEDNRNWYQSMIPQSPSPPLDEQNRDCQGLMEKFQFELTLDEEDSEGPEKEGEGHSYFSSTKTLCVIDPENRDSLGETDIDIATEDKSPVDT
Procedure, shortened: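 HEK293 ACTOne cells with CNG channel (1000/well), endogenous PDE4; membrane potential dye, compounds up to 22.9 uM final. Fluorescence Ex 535/Em 590; RO 20-1724 (100 uM final) as reference.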

[4] = biological target: Glucocorticoid receptor (Homo sapiens) (UniProt P04150); assay: GR-GFP Redistribution (AID 450;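 active means compounds whose dose series gives a full or clear partial fitted curve of increased nuclear translocation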; further: potency means the concentration at half of the fitted maximal effect); conditions: U2OS GR-GFP nuclear translocation, laser cytometry, 2 h
Sequence of Glucocorticoid receptor (Homo sapiens) (P04150 whole entry, looked up, the tested form may be a part): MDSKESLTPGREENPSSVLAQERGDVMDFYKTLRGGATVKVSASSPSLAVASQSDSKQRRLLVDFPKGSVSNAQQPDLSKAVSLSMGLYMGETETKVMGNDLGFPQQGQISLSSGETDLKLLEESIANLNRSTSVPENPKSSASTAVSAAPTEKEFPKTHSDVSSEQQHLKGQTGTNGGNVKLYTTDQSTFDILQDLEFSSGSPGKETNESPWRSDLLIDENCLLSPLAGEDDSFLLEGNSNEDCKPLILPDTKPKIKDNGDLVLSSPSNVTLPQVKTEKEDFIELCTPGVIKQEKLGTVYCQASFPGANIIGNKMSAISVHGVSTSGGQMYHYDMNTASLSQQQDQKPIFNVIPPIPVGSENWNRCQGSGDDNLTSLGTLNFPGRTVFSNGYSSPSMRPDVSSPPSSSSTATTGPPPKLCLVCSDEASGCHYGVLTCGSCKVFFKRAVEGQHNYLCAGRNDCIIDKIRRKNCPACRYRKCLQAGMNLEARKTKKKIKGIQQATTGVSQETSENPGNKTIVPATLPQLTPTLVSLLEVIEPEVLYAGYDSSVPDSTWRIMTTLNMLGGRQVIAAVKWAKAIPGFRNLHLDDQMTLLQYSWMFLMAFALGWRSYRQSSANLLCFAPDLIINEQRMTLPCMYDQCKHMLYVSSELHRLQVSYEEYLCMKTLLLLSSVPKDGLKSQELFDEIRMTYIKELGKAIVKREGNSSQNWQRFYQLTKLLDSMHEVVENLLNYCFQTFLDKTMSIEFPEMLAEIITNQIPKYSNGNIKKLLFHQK

[5] = biological target: Glucocorticoid receptor (Homo sapiens) (UniProt P04150); assay: GR-EFC Redistribution (AID 451; calls by dose curve; further: potency means the concentration at half of the fitted maximal effect); conditions: CHO-K1 GR-EFC translocation, beta-gal luminescence, 2 h
Procedure, shortened: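 Translocation of GR-ED fusion to nuclear EA restores b-gal, read by luminescence after 1 h room-temperature detection. Engineered CHO-K1 biosensor cells, 1,000/well, exposed 2 h at 37 C to titrations up to 46 uM final.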

OC(CCN1CCCCC1)(c1ccccc1)c1ccccc1
activity, negative = inhibition ([1]; at 7.69 µM (top of the series)): -4.56% | activity, negative = inhibition ([1]; at 17.2 µM (top of the series)): 8.93% and 3.51% | outcome [2]: inactive | outcome [3]: inactive

CCC(NC(C)C)C(O)c1ccc(O)c(O)c1 (centres undefined)
activity, negative = inhibition ([1]; at 17.2 µM (top of the series)): 1.25%

C[C@@H]1C[C@H]2[C@@H]3CCC4=CC(=O)C=C[C@]4(C)[C@@]3(F)[C@@H](O)C[C@]2(C)[C@H]1C(=O)CO
activity, negative = inhibition ([1]; at 17.2 µM (top of the series)): 1.17% | Potency [4]: > 20.6 µM

CC(=O)OCC(=O)[C@@]1(O)CC[C@H]2[C@@H]3CCC4=CC(=O)C=C[C@]4(C)[C@H]3[C@@H](O)C[C@@]21C
activity, negative = inhibition ([1]; at 17.2 µM (top of the series)): -3.24%

C[C@H]1C[C@H]2[C@@H]3CCC4=CC(=O)C=C[C@]4(C)[C@@]3(Cl)[C@@H](O)C[C@]2(C)[C@@]1(O)C(=O)CO
activity, negative = inhibition ([1]; at 17.2 µM (top of the series)): -1.29%

C[C@]12CC[C@H]3[C@@H](CCC4=CC(=O)CC[C@@]43C)[C@@H]1CC[C@@H]2C(=O)CO
activity, negative = inhibition ([1]; at 17.2 µM (top of the series)): 1.53% | Potency [4]: 0.0356 µM (active)

CCCC1O[C@@H]2C[C@H]3[C@@H]4CCC5=CC(=O)C=C[C@]5(C)[C@H]4[C@@H](O)C[C@]3(C)[C@]2(C(=O)CO)O1 (some centres undefined)
activity, negative = inhibition ([1]; at 17.2 µM (top of the series)): -3.6%

c1ccc(-c2ccc(C(c3ccccc3)n3ccnc3)cc2)cc1 (centres undefined)
activity, negative = inhibition ([1]; at 17.2 µM (top of the series)): -24.4% | Potency [4]: > 20.6 µM

CC(=O)OCC(=O)[C@@]1(O)[C@H](C)C[C@H]2[C@@H]3CCC4=CC(=O)C=C[C@]4(C)[C@@]3(F)[C@@H](O)C[C@@]21C
activity, negative = inhibition ([1]; at 17.2 µM (top of the series)): -9.24%

Oc1cc(O)c2c(c1)O[C@H](c1ccc(O)c(O)c1)[C@H](O)C2
activity, negative = inhibition ([1]; at 17.2 µM (top of the series)): -2.66% and 0.865% | activity, negative = inhibition ([1]; at 38 µM (top of the series)): -26.7% | Potency [4]: > 46 µM and > 20.6 µM | Potency [5]: > 46 µM and > 20.6 µM | outcome [2]: inactive | outcome [3]: inactive

COc1c2occc2c(OC)c2c(=O)cc(C)oc12
activity, negative = inhibition ([1]; at 17.2 µM (top of the series)): 7.57% and -1.58% | Potency [4]: > 20.6 µM | Potency [5]: > 20.6 µM | outcome [2]: inactive

CCC(C(=O)OCCN(CC)CC)c1ccccc1 (centres undefined)
activity, negative = inhibition ([1]; at 17.2 µM (top of the series)): 2.13% | Potency [4]: > 20.6 µM

C1CCc2nnnn2CC1
activity, negative = inhibition ([1]; at 17.2 µM (top of the series)): 5.56% | activity, negative = inhibition ([1]; at 38 µM (top of the series)): -9.49% | outcome [3]: inactive

CN(C)CCOc1ccccc1Cc1ccccc1
activity, negative = inhibition ([1]; at 17.2 µM (top of the series)): -3.49%

C[N+]1(CCCCC[N+]2(C)CCCC2)CCCC1
activity, negative = inhibition ([1]; at 17.2 µM (top of the series)): 14.2% | activity, negative = inhibition ([1]; at 38 µM (top of the series)): 0.841% | Potency [4]: > 46 µM and > 20.6 µM | Potency [5]: > 46 µM and > 20.6 µM | outcome [3]: inactive

CCCCOc1cc(C(=O)NCCN(CC)CC)c2ccccc2n1
activity, negative = inhibition ([1]; at 17.2 µM (top of the series)): 0.235% and -1.92% and -8.41% | Potency [4]: > 20.6 µM | Potency [5]: > 20.6 µM

NCCCC[C@H](N[C@@H](CCc1ccccc1)C(=O)O)C(=O)N1CCC[C@H]1C(=O)O
activity, negative = inhibition ([1]; at 17.2 µM (top of the series)): 4.58% | Potency [4]: > 20.6 µM | Potency [5]: > 20.6 µM | outcome [2]: inactive

CC(=O)O[C@H]1C[C@@H]2CC[C@@H]3[C@H](CC[C@@]4(C)[C@H]3C[C@H]([N+]3(C)CCCCC3)[C@@H]4OC(C)=O)[C@@]2(C)C[C@@H]1[N+]1(C)CCCCC1
activity, negative = inhibition ([1]; at 17.2 µM (top of the series)): 10.1% | Potency [4]: > 20.6 µM

COc1cc(-c2ccc(=O)[nH]n2)ccc1OC(F)F
activity, negative = inhibition ([1]; at 17.2 µM (top of the series)): 0.425% | activity, negative = inhibition ([1]; at 38 µM (top of the series)): -14.4% | Potency [4]: > 46 µM and > 20.6 µM | Potency [5]: > 46 µM and > 20.6 µM

CC(C)NC[C@@H](O)COc1cccc2ccccc12
activity, negative = inhibition ([1]; at 17.2 µM (top of the series)): -2.8% and 2.51% and -11.2% | activity, negative = inhibition ([1]; at 38 µM (top of the series)): 8.52% and -21.7% | outcome [3]: inactive

CCCn1c(=O)[nH]c(=O)c2[nH]cnc21
activity, negative = inhibition ([1]; at 17.2 µM (top of the series)): 4.71% | activity, negative = inhibition ([1]; at 38 µM (top of the series)): -5.28% | outcome [2]: inactive | outcome [3]: inactive

CN1CCC[C@@H]1c1cccnc1
activity, negative = inhibition ([1]; at 38 µM (top of the series)): -4.46%

CC(=O)OCC(=O)[C@@]1(OC(C)=O)[C@@H](C)C[C@H]2[C@@H]3C[C@H](F)C4=CC(=O)C=C[C@]4(C)[C@@]3(F)[C@@H](O)C[C@@]21C
activity, negative = inhibition ([1]; at 17.2 µM (top of the series)): 0.432% | Potency [4]: 0.000878 µM (active)

CNCCC=C1c2ccccc2CCc2ccccc21
activity, negative = inhibition ([1]; at 7.69 µM (top of the series)): -5.09% | activity, negative = inhibition ([1]; at 17.2 µM (top of the series)): -1.99% and -5.78% | activity, negative = inhibition ([1]; at 38 µM (top of the series)): -27.8% | Potency [4]: > 46 µM and > 20.6 µM | Potency [5]: > 46 µM and > 20.6 µM and > 9.22 µM | outcome [3]: inactive

CCCCC(=O)O[C@]1(C(=O)CO)CC[C@H]2[C@@H]3CCC4=CC(=O)CC[C@]4(C)[C@H]3[C@@H](O)C[C@@]21C
activity, negative = inhibition ([1]; at 17.2 µM (top of the series)): -12.8% | Potency [4]: 0.000459 µM (active)

C/C=C(/C(=C/C)c1ccc(O)cc1)c1ccc(O)cc1
activity, negative = inhibition ([1]; at 17.2 µM (top of the series)): -10.4% | Potency [4]: > 20.6 µM

CCN1CCN(c2cc3c(cc2F)c(=O)c(C(=O)O)cn3C2CC2)CC1
activity, negative = inhibition ([1]; at 17.2 µM (top of the series)): 20.5% | Potency [4]: > 20.6 µM

CCCC(=O)Nc1ccc(OCC(O)CNC(C)C)c(C(C)=O)c1 (centres undefined)
activity, negative = inhibition ([1]; at 17.2 µM (top of the series)): 7.52% | Potency [4]: > 20.6 µM

C[C@H](CCC(=O)O)[C@H]1CC[C@H]2[C@@H]3C(=O)C[C@@H]4CC(=O)CC[C@]4(C)[C@H]3CC(=O)[C@]12C
activity, negative = inhibition ([1]; at 17.2 µM (top of the series)): 1.08% | Potency [4]: > 20.6 µM

CC(=O)OCC(=O)[C@@]12OC(C)(C)O[C@@H]1C[C@H]1[C@@H]3C[C@H](F)C4=CC(=O)C=C[C@]4(C)[C@@]3(F)[C@@H](O)C[C@@]12C
activity, negative = inhibition ([1]; at 17.2 µM (top of the series)): -3.28% | Potency [4]: 0.00057 µM (active)

CC(CCc1ccccc1)NCC(O)c1ccc(O)c(C(N)=O)c1 (centres undefined)
activity, negative = inhibition ([1]; at 17.2 µM (top of the series)): 9.7% | Potency [4]: > 20.6 µM

CC1(C)O[C@@H]2C[C@H]3[C@@H]4C[C@H](F)C5=CC(=O)CC[C@]5(C)[C@H]4[C@@H](O)C[C@]3(C)[C@]2(C(=O)CO)O1
activity, negative = inhibition ([1]; at 17.2 µM (top of the series)): -6.53% | Potency [4]: 0.00217 µM (active)

CN(C)CC/C=C1\c2ccccc2Sc2ccc(Cl)cc21
activity, negative = inhibition ([1]; at 7.69 µM (top of the series)): -3.4% | activity, negative = inhibition ([1]; at 17.2 µM (top of the series)): -6.29% | Potency [4]: > 20.6 µM and > 46 µM | Potency [5]: > 20.6 µM and > 9.22 µM | outcome [2]: inactive | outcome [3]: inactive

CCCCCCC[N+](CC)(CC)CCCCc1ccc(Cl)cc1
activity, negative = inhibition ([1]; at 17.2 µM (top of the series)): -5.02% | Potency [4]: > 20.6 µM | Potency [5]: > 20.6 µM

CCN(CCCCOC(=O)c1ccc(OC)c(OC)c1)C(C)Cc1ccc(OC)cc1 (centres undefined)
activity, negative = inhibition ([1]; at 17.2 µM (top of the series)): 1.95% | Potency [4]: > 20.6 µM

CC(C)(C(=O)c1cccnc1)c1cccnc1
activity, negative = inhibition ([1]; at 17.2 µM (top of the series)): -5.5% | Potency [4]: > 20.6 µM | Potency [5]: > 20.6 µM | outcome [2]: inactive | outcome [3]: inactive

COc1ccc(CCN2CCC(Nc3nc4ccccc4n3Cc3ccc(F)cc3)CC2)cc1
activity, negative = inhibition ([1]; at 17.2 µM (top of the series)): -11% and -15.4% | Potency [4]: > 20.6 µM | Potency [5]: > 20.6 µM | outcome [2]: inactive

O=C1c2ccccc2C(=O)C1c1ccccc1
activity, negative = inhibition ([1]; at 17.2 µM (top of the series)): 3.06% | Potency [4]: > 20.6 µM | Potency [5]: > 20.6 µM | outcome [3]: inactive

CN1CCC(=C2c3ccccc3Sc3ccccc32)CC1
activity, negative = inhibition ([1]; at 17.2 µM (top of the series)): -4.56% | Potency [4]: > 20.6 µM | Potency [5]: > 20.6 µM | outcome [2]: inactive | outcome [3]: inactive

N[C@@H](Cc1cnc[nH]1)C(=O)O
activity, negative = inhibition ([1]; at 38 µM (top of the series)): 27.2% | Potency [4]: > 46 µM | Potency [5]: > 46 µM | outcome [3]: inactive
